# Measured values: PubChem BioAssay
# The source made the active and inactive calls.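 How the source made its calls: active means compound raises insulin release from rat beta cells at 5 mM glucose, no numeric limit stated; inactive means the rest.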
# Experiment: stimulators of insulin release from INS-1E, primary screen, cell-based, 5 mM glucose, NPC library (AID 1117329); further: reference of the scale not given here
# Settings: rat INS-1E insulin secretion, at 10 µM, active compounds read high
row,SMILES,insulin secretion stimulation
1,NS(=O)(=O)c1cc(-c2nn[nH]n2)c(NCc2cccs2)cc1Cl,6.5% (inactive)
2,CCCCNC(=O)NS(=O)(=O)c1ccc(N)cc1,0.4% (inactive)
3,CCCC(CCC)C(N)=O,2% (inactive)
4,COc1ccc(CC2c3cc(OC)c(OC)cc3CCN2CCC(=O)OCCCCCOC(=O)CCN2CCc3cc(OC)c(OC)cc3C2Cc2ccc(OC)c(OC)c2)cc1OC (centres undefined),2.2% (inactive)
5,CC1(C)OC(=O)Nc2ccc(Br)cc21,6.1% (inactive)
6,COC(=O)C1=C(C)NC(COC(N)=O)=C(C(=O)OC(C)C)C1c1cccc(Cl)c1Cl (centres undefined),8.1% (inactive)
7,CCO[C@@H]1O[C@H](C(COCc2ccccc2)OCc2ccccc2)[C@H](OCc2ccccc2)[C@H]1O (some centres undefined),2.2% (inactive)
8,Oc1cn2c(n1)Nc1ccc(Cl)c(Cl)c1C2,0.6% (inactive)
9,NC(=Nc1ccccc1)Nc1ccccc1,13.9% (inactive)
10,CCOC(=O)OCC/C(SC(=O)OCC)=C(\C)N(C=O)Cc1cnc(C)nc1N,1.5% (inactive)
11,CC(C)C(=O)Nc1cccc(C(F)(F)F)c1,2.1% (inactive)
12,C/C(=C(\CCO)SS/C(CCO)=C(\C)N(C=O)Cc1cnc(C)nc1N)N(C=O)Cc1cnc(C)nc1N,0.9% (inactive)
13,COc1cc(C(=S)N2CCOCC2)cc(OC)c1OC,1.5% (inactive)
14,CC(C)(C)c1cc(C=O)cc(C(C)(C)C)c1O,1.1% (inactive)
15,O=c1[nH]c(=O)n([C@H]2O[C@H](CO)[C@@H](O)[C@@H]2O)cc1/C=C\Br,3.5% (inactive)
16,Cc1c(F)cc2c(=O)c(C(=O)O)cn3c2c1CCC3C (centres undefined),-1.9% (inactive)
17,CC(=O)Oc1ccc(C2(c3ccc(OC(C)=O)cc3)Oc3ccccc3NC2=O)cc1,19.9% (inactive)
18,COc1ccnc2c1CCCCC2S(=O)c1nc2ccccc2[nH]1 (centres undefined),1.6% (inactive)
19,CCN(CC)C(=O)C1CN2CCc3cc(OC)c(OC)cc3C2CC1OC(C)=O (centres undefined),3.5% (inactive)
20,CCOC(=O)Cn1cccc1-c1nc(-c2ccc(OC)cc2)c(-c2ccc(OC)cc2)s1,1.9% (inactive)

row,SMILES,insulin secretion stimulation
1,N#C/C(=C1/SC[C@@H](c2ccc(Cl)cc2Cl)S1)n1ccnc1,2.35% (inactive)
2,NC(=O)COCCN1CCN(C(c2ccccc2)c2ccc(Cl)cc2)CC1 (centres undefined),1.7% (inactive)
3,O=C(CCCN1CCN(c2ccc(F)cc2)CC1)NC1c2ccccc2CSc2ccccc21 (centres undefined),-0.2% (inactive)
4,Cc1ccc(C(=O)C(=O)O)cc1C,2.9% (inactive)
5,CN1[C@@H]2CC[C@H]1CC(NC(=O)n1c(=O)[nH]c3ccccc31)C2 (some centres undefined),0.4% (inactive)
6,CCOc1cc(OCC)c(C(=O)CCC(=O)O)cc1OCC,0.5% (inactive)
7,Cc1cc(NS(=O)(=O)c2ccc(N)cc2)nc(C)n1,-1.1% (inactive)
8,c1ccc2c(c1)CCc1ccccc1N2,0.55% (inactive)
9,CCOC(=O)C(=O)CCc1ccccc1,2.2% (inactive)
10,O=C(O)Cc1ccc2c(c1)C(=O)c1ccccc1CO2,0.2% (inactive)
11,CN[C@H](CC(C)C)C(=O)N[C@H]1C(=O)N[C@@H](CC(N)=O)C(=O)N[C@H]2C(=O)N[C@H]3C(=O)N[C@H](C(=O)N[C@H](C(=O)O)c4cc(O)cc(O)c4-c4cc3ccc4O)[C@H](O)c3ccc(c(Cl)c3)Oc3cc2cc(c3O[C@@H]2OC(CO)[C@@H](O)[C@H](O)[C@@H]2O[C@H]2C[C@](C)(N)[C@H](O)[C@H](C)O2)Oc2ccc(cc2Cl)[C@H]1O (some centres undefined),-0.1% (inactive)
12,Oc1cccc(-c2c3nc(c(-c4cccc(O)c4)c4ccc([nH]4)c(-c4cccc(O)c4)c4nc(c(-c5cccc(O)c5)c5ccc2[nH]5)CC4)C=C3)c1,-1.15% (inactive)
13,CCC(CN)=C(c1ccccc1)c1ccccc1,29.4% (active)
14,CC(C)=CCC/C(C)=C/CC/C(C)=C/C(=O)OCC(=O)[C@@]1(O)CC[C@H]2[C@@H]3CCC4=CC(=O)C=C[C@]4(C)[C@H]3[C@@H](O)C[C@@]21C,-2% (inactive)
15,NNc1nnc(NN)c2ccccc12,-1.8% (inactive)
16,COc1cccc(CCc2ccccc2OCC(CN(C)C)OC(=O)CCC(=O)O)c1 (centres undefined),11.9% (inactive)
17,CC(C)(Oc1ccc(Cl)cc1)C(=O)OCCCOC(=O)C(C)(C)Oc1ccc(Cl)cc1,0.5% (inactive)
18,C/C=C/c1ccc(O)c(OC)c1,-0.1% (inactive)
19,Cc1ccccc1C(=O)Nc1ccc(C(=O)N2CCCC(N(C)C)c3ccccc32)cc1 (centres undefined),2.4% (inactive)
